In the library only some 3.9% were active in any assay of this set; here they are far more common.
Anthrax LF inh2 = blocks Bacillus anthracis lethal factor protease; multiplex microsphere protease cleavage assay, LF; inhibition, % at 10 µM; 360,000 tested, 0.12% active; note: plate controls were buffer without enzyme for full effect and enzyme alone for no effect
Target sequence (P15917 whole entry, looked up): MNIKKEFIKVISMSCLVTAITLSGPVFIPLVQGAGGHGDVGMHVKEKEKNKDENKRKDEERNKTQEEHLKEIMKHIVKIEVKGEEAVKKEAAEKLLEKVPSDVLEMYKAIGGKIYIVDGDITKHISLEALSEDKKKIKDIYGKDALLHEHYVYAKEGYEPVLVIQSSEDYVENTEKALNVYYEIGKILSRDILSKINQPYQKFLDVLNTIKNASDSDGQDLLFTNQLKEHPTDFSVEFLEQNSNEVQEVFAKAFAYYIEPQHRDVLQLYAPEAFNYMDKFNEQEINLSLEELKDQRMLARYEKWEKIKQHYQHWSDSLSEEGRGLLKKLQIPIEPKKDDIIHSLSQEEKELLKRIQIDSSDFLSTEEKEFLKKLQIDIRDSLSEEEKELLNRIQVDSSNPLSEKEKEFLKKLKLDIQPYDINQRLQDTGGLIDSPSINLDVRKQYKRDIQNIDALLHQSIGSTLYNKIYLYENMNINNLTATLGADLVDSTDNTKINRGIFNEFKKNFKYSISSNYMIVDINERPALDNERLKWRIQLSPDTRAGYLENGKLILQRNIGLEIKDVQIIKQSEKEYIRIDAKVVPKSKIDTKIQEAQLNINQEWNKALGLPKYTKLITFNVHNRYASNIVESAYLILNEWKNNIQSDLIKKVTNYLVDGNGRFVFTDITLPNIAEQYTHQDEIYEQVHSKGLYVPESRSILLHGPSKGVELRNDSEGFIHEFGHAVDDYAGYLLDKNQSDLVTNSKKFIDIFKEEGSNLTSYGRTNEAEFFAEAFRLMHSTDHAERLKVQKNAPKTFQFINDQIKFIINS
BoNT F protease = BoNT F light chain protease inhibition | AID 588497 | inhibition, % at 10 µM | Multiplex microsphere protease cleavage assay, flow cytometry | 360,000 tested, 0.22% active; in the data active = inhibition above about 35%, passing the limit was not always enough; inconclusive = no clear call, values can overlap the other calls; note: plate controls were buffer without enzyme for full effect and enzyme alone for no effect
BoNT A protease = inhibitors of Botulinum neurotoxin A light chain protease | multiplex microsphere protease substrate cleavage, flow cytometry | inhibition, % at 10 µM | 360,000 tested, 0.17% active; note: plate controls were buffer without enzyme for full effect and enzyme alone for no effect
CCHFV vOTU inh = CCHFV vOTU protease inhibition | 370,000 tested, 0.55% active | Pep-AMC fluorescence | inhibition, % at 11.5 µM; in the data active = inhibition above about 30%; note: 0% = vehicle wells with enzyme and 100% = no enzyme wells
SARS 3CLpro inh = SARS-CoV 3CLpro protease inhibition. 290,000 tested, 0.14% active. recombinant SARS-CoV 3CLpro, quenched FRET peptide cleavage. AID 1706. inhibition, % at 6 µM; in the data active = inhibition above about 12%
Bead autofluor = counter-screen for toxin protease inhibitors: compound fluorescence | compound autofluorescence counterscreen, microsphere flow cytometry; hits give high values | fluorescence intensity (concentration not given with the values) | 360,000 tested, 3.1% active | AID 624483; in the data active = fluorescence intensity above about 16000; inconclusive = no clear call, values can overlap the other calls
* = called active by the depositor; ? = inconclusive; . = not tested or not shown. Cut-off read from the data, not from the text of the source, unless noted: active = inhibition above about 30%; inconclusive = no clear call, values can overlap the other calls; inactive = below that.

SMILES | Anthrax LF inh2 | BoNT F protease | BoNT A protease | CCHFV vOTU inh | SARS 3CLpro inh | Bead autofluor
Cc1c(/C=N/NC(=O)c2cc(=O)[nH]c(=O)[nH]2)c2ccccn2c1C(=O)c1ccccc1 | 0.7 | 4.8 | 3.3 | -12.0 | -8.5 | 19024*
Cn1c(=O)cc(OCCCC(=O)N2CCC3(CC2)OCCO3)c2ccccc21 | -6.7 | -10.9 | -2.5 | -10.7 | 1.8 | 4019
COc1cccc(-c2cc(C(=O)Nc3ccccc3SC)no2)c1 | 0.7 | -1.4 | ? | -6.1 | -1.4 | 16463*
CCOC(=O)N1CCN(C(=O)/C(=C/c2cccc3ccccc23)NC(=O)c2ccc(OC)cc2)CC1 | -1.8 | -5.4 | -2.1 | -1.1 | -1.0 | 24028*
COC(=O)N1CCC[C@H]1c1cccc2[nH]cc(C)c12 | . | . | . | 2.0 | . | .
O=C(Nc1cc(C(F)(F)F)ccc1N1CCOCC1)c1cccc(F)c1 | -1.2 | -0.5 | 0.5 | 10.3 | -1.1 | 2713
CC1CCN(C(=O)CCCOc2cc(=O)n(C)c3ccccc23)CC1 | 1.7 | -0.9 | ? | -1.2 | -1.0 | 20059*
COC(=O)[C@]12C[C@H](CC(=O)NCCc3ccccc3OC)C(=O)N(Cc3ccco3)C1=C[C@H](COCc1ccccc1)O[C@@H]2C | . | . | . | 12.3 | . | .
CC(=O)N(C(C)=O)c1c(N2CCOCC2)c2ccccc2oc1=O | -4.3 | 6.1 | 4.2 | -7.1 | -0.3 | 21404*
O=C(Nc1cc(C(=O)N2CCCC2)ccc1N1CCCC1)c1ccccc1F | 0.2 | -2.1 | 0.0 | -13.9 | -1.7 | 9877
O=C(N[C@H](C(=O)N1CCC[C@H]1C(=O)NCc1ccccc1)C1CCCCC1)c1ccc(Cl)cc1Cl | . | . | . | 1.4 | . | .
S=c1nc(-c2ccc(Cl)cc2)[nH][nH]1 | -16.3 | ? | 2.5 | -4.0 | -3.3 | 3952
Nc1nsnc1C(=O)NCCO | -0.6 | -4.6 | -3.0 | -4.8 | 1.3 | 17466*
Cc1cccc(NC(=S)NCc2ccc3c(c2)cc(C)n3C)c1C | -74.1 | -124.9 | 47.2* | 18.6 | 0.6 | 2076
O=C(CSc1nnc(Cc2cccs2)n1-c1ccc(Cl)cc1)Nc1ccc(OCc2ccccc2)cc1 | . | . | . | 8.2 | . | .
Oc1cc(O)cc(C=Cc2ccc(O)c(O)c2)c1 | . | . | . | -0.3 | . | .
O=C1CC(c2ccccc2)CC(O)=C1C=NC1CCCCC1 (stereo unspecified) | -0.1 | -1.9 | -2.7 | -7.2 | 0.3 | 23531*
COCCCn1c(=S)[nH]c2ccc(N3CCOCC3)cc2c1=O | 0.5 | 6.9 | 5.5 | -12.3 | . | 18662*
Nc1cc(N)nc(SCC(=O)Nc2ccccc2)n1 | -1.0 | -41.2 | -2.7 | 10.6 | -2.1 | 5387
CCOC(=O)N1CCN(C(=O)CN(Cc2ccc(Cl)cc2)S(=O)(=O)c2ccccc2)CC1 | -1.9 | -3.6 | -0.8 | 5.5 | 5.6 | 24155*
Cc1nc(NC(=O)c2ccccc2)sc1-c1csc(NCc2ccccc2)n1 | -3.4 | 3.3 | 0.4 | 6.7 | 7.1 | 2503
O=C(NC1CCCC1)c1ccc(COc2ccccc2)o1 | . | . | . | 4.9 | . | .
C#CCCN([C@H](C(=O)OC)C(C)CC)S(=O)(=O)c1ccccc1Br (stereo partly specified) | . | . | . | 7.9 | . | .
COc1cc(C)c(S(=O)(=O)Nc2ccc(CC(=O)O)cc2)cc1C | -3.0 | -8.3 | -5.7 | 0.6 | 0.1 | 25248*
Cc1c(C(=O)O)oc2ccc(S(=O)(=O)NCc3ccc(F)cc3)cc12 | -2.3 | -5.6 | -1.6 | -2.0 | -1.2 | 24054*
O=S(=O)(c1ccc2ccccc2c1)N1CCN(C2CCN(Cc3ccccc3)CC2)CC1 | -0.2 | 0.5 | -0.9 | -4.8 | 2.6 | 23769*
FC(F)(F)c1cc(C(F)(F)F)c2ccc(Oc3ccccc3)nc2n1 | -0.3 | -1.5 | 1.0 | 3.5 | 3.0 | 15838
CCC(C(=O)NC1CCCC1)N(Cc1ccco1)C(=O)Cn1nnc(-c2ccc(C)cc2)n1 (stereo unspecified) | -2.6 | -2.3 | -0.2 | -8.2 | -2.2 | 19503*
COc1ccc(-c2cnn3c(N)c(S(=O)(=O)c4ccccc4)cnc23)cc1 | -3.0 | -2.4 | -1.0 | -0.8 | 1.0 | 20604*
O=C(NC1CCCCN(Cc2ccc(OC(F)(F)F)cc2)C1=O)c1cccc(F)c1 (stereo unspecified) | . | . | . | 13.9 | . | .

Screens as filed in PubChem.
